# Experimental data: PubChem BioAssay AID504339 (National Center for Advancing Translational Sciences (NCATS), 2011)
# About 17,000 (4.4%) of roughly 390,000 compounds were called active. Where a call stands in place of a potency, no number is given. About 8% were inconclusive and are not listed. Calls follow the shape of the dose curve; as a rule, active = well fitted inhibition curve with a large enough effect; inconclusive = small, poorly fitted or top-dose-only effect; inactive = no such curve, though single readings can be large or run the other way. The full list was thinned out, with actives kept by preference.
# Target: Lysine-specific demethylase 4A (Homo sapiens) (UniProt O75164)
# Sequence (O75164 whole entry, looked up, the tested form may be a part): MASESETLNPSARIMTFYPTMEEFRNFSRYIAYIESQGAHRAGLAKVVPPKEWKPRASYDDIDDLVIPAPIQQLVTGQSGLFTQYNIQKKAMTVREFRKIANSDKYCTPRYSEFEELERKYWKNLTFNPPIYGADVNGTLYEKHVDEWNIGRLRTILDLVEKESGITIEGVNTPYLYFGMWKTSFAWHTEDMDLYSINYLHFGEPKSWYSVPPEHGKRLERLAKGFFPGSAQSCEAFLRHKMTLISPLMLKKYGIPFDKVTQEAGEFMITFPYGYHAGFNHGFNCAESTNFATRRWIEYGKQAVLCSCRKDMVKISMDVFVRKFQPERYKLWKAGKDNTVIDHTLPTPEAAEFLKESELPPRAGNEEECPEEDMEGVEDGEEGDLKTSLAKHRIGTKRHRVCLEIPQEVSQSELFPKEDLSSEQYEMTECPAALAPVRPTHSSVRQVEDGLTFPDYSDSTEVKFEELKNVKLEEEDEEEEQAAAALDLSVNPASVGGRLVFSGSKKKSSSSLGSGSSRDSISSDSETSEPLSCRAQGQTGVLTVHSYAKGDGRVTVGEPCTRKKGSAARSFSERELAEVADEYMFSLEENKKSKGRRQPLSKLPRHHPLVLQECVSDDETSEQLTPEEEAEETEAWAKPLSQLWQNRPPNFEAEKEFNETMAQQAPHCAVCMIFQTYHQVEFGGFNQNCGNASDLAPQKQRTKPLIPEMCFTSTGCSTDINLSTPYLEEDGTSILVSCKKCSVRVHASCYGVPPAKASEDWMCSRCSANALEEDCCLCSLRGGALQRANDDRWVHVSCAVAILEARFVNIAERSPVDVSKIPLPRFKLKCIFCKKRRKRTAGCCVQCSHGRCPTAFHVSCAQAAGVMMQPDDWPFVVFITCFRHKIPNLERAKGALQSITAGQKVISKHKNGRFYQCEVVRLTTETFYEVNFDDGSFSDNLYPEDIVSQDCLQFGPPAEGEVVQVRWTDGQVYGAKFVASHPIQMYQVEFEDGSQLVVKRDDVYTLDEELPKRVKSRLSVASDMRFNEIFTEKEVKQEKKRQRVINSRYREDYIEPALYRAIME
# Assay: qHTS Assay for Inhibitors of JMJD2A-Tudor Domain; also: nearly all actives have a fitted effect of over 50% in size
# Settings: AlphaScreen JMJD2A-Tudor / H3K4me3 peptide binding; series mostly up to 114 µM
# Potency is read from the fitted curve at half-maximal effect.
row,SMILES,Potency
1,CC(=O)N1CCN(CC(c2ccccc2)c2ccccc2)CC1,inactive
2,OC[C@@H]1O[C@H](n2cnc3c(SCc4ccccc4)ncnc32)[C@H](O)[C@H]1O,inactive
3,O=C1/C(=C/c2ccc(F)cc2)SC(=S)N1CCCC(=O)N1CCCCC1CCO (stereo not given),44.7 µM (active)
4,Cc1ccc(N2C(=O)CC(Nc3cccc4ccccc34)C2=O)cc1 (stereo not given),inactive
5,COc1ccc(C)cc1N(C)C(=O)c1c(C)oc2ncnc(N3CCOCC3)c12,inactive
6,CC(C)C12CN3CC(C(C)C)(CN(C1)C3c1ccc(OCc3ccccc3)cc1)C2=O (stereo not given),inactive
7,O=C(NC1CCN(Cc2ccccc2)CC1)c1ccc(Cn2c(=O)c3ccccc3n(Cc3cccc(F)c3)c2=O)cc1,inactive
8,COc1ccccc1CNC(=O)NCc1noc2ccc(C)cc12,inactive
9,CSc1ccc(C2c3c(oc4ccccc4c3=O)C(=O)N2CCCN2CCOCC2)cc1 (stereo not given),inactive
10,CC(NC(=O)c1ccco1)C(=O)Nc1nc(-c2ccccn2)cs1 (stereo not given),44.7 µM (active)
11,CC(CN1CCCCC1)OC(=O)c1ccccc1Cl (stereo not given),inactive
12,COc1cccc(NC(=O)N(Cc2cn(C)c3ccccc23)C2CCCCCC2)c1,inactive
13,N#Cc1nc(/C=C/c2ccc(F)cc2)oc1NCc1ccc(F)cc1,inactive
14,CCc1nn(CC(=O)N2CCN(c3ccc(Cl)cc3)CC2)c(=O)c2cc3occc3n12,inactive
15,Cc1ccc(C(=O)CSc2nc(-c3ccccc3)nc3c2CCCC3)c(C)c1,inactive
16,CC1CCCN(S(=O)(=O)c2ccc(C(=O)Nc3nnc(-c4ccncc4)o3)cc2)C1 (stereo not given),inactive
17,Cc1ccc(CNC(=O)C2(C(F)(F)F)C/C(=C\CCO)CCCO2)o1 (stereo not given),inactive
18,C#CCOCCOCCOCCNc1nc(N2CCN(C(=O)[C@H](C(C)C)n3cc(CCO)nn3)CC2)nc(N2CCN(C(=O)[C@H](C(C)C)n3cc(CCO)nn3)CC2)n1,inactive
19,O=C(Nc1nc2ccc(F)cc2s1)c1nc(SCc2ccccc2F)ncc1Cl,inactive
20,COc1cc(NC(=O)c2nc3ccccc3nc2C)cc(OC)c1OC,inactive
21,Cc1ccc2c(c1)c1c(c(=O)n(-c3ccccc3)c(=O)n1CC(=O)c1ccc(Cl)cc1)n2C,inactive
22,c1ccc(C2CNCc3c2ccc2ccccc32)cc1 (stereo not given),inactive
23,Cc1cc([N+](=O)[O-])ccc1NS(=O)(=O)c1ccccc1,inactive
24,CC1CCN(S(=O)(=O)c2nnc(NC(=O)COc3ccccc3F)s2)CC1,inactive
25,COc1ccccc1-n1cn[nH]c1=S,25.1 µM (active)
26,CCn1c(SCC(=O)NC2CC2)nnc1-c1ccncc1,inactive
27,N=c1c2c3c(sc2ncn1CCCN1CCOCC1)CCCCC3,inactive

row,SMILES,Potency
1,OCc1cnc(SCc2ccc(F)cc2)n1Cc1ccc(F)cc1,inactive
2,CCn1c(SCC(=O)Nc2nc(C)cs2)nnc1C(C)NC(=O)c1ccccc1 (stereo not given),79.4 µM (active)
3,CCOC(=O)C[C@H]1c2ccc(C(F)(F)F)cc2S(=O)(=O)N1c1ccccc1,inactive
4,COc1ccc(-n2c(C)cc(C(=O)COC(=O)c3cc(OC)c(OC)cc3NC(=O)c3cccs3)c2C)cc1,inactive
5,COc1cccc2cc(-c3cc(=O)oc4cc(C)c(O)cc34)oc12,inactive
6,C=Cc1ccc(Cn2c(C(=O)O)c(CNC3CCCC3)c3ccc(C)cc32)cc1,inactive
7,CCOc1cccc(NC(=O)c2ccc(F)c(S(=O)(=O)N(CC)c3cccc(C)c3)c2)c1,inactive
8,Cc1cccc(C)c1Nc1c(-c2ccccc2O)nc2ncccn12,inactive
9,COC(=O)c1cnn(-c2ccc(C(=O)Nc3ccc(OC(F)(F)F)cc3)cc2)c1N,inactive
10,CCCCN(C)c1nnc(NC(=O)Nc2ccc(Br)c(C)c2)s1,inactive
11,Cc1ccc(Cl)cc1N1CCN(C(=O)C2CCC(CNS(=O)(=O)c3cccs3)CC2)CC1 (stereo not given),inactive
12,COc1ccc(Cl)cc1NC(=O)CN(C)Cc1ccc(OC)c(OC)c1,1.26 µM (active)
13,CC(C)C[C@H](NC(=O)N1CC(=O)Nc2ccccc21)C(=O)N[C@H](Cc1ccccc1)C(=O)O,inactive
14,COCCCNC(NC(=O)c1ccc(C)cc1)C(Cl)(Cl)Cl (stereo not given),inactive
15,Cc1cc(C)cc(NC(=O)CCN2C(=O)c3ccccc3C2=O)c1,inactive
16,Cc1nc(CNc2ncnc3ccc(-c4ccc5c(c4)OCO5)cc23)cs1,79.4 µM (active)
17,COc1ccc(S(=O)(=O)N2CCN(c3ccc(F)cc3)CC2)cc1-c1noc(C)n1,inactive
18,C/C=C(\C)C(=O)N1CC2(CC(c3cccc(NC(=O)CCCCC)c3)=NO2)C[C@@H]1C(N)=O (stereo not given in full),inactive
19,Cc1ccccc1CNC(=O)C1CCCN(S(=O)(=O)N(C)c2ccc(F)cc2)C1 (stereo not given),inactive
20,CC1CCCN(CC(=O)Nc2cc(Cl)ccc2Oc2ccccc2)C1 (stereo not given),inactive
21,CCN(CC)/[N+]([O-])=N/Oc1cc(O/[N+]([O-])=N/N2CCCC2CO)c([N+](=O)[O-])cc1[N+](=O)[O-] (stereo not given),20 µM (active)
22,COc1ccc(Cc2nc3ccc(C(=O)NCc4ccccc4C)cc3o2)cc1,inactive
23,CCCOc1ccc(C(=O)Nc2ccc3oc(-c4cccc(Cl)c4Cl)nc3c2)cc1,inactive
24,CCS(=O)(=O)N1CCc2cc(C(=O)N3CCN(c4ccccc4OC)CC3)ccc21,inactive
25,O=C(Nc1cc(C(F)(F)F)ccc1Cl)c1ccc2c(c1)CCN2S(=O)(=O)c1ccccc1,inactive
26,COc1ccccc1-c1noc(-c2ccc(NCc3ccccc3)c([N+](=O)[O-])c2)n1,inactive
27,C[C@H](NC(=O)c1ccccc1)C(=O)OCC(=O)c1c[nH]c2ccccc12,inactive

row,SMILES,Potency
1,O=C(COc1ccccc1)Nc1ccc(F)cc1,inactive
2,O=S1(=O)CCN(Cc2ccccc2Cl)CC1,inactive
3,C=CS(=O)c1sc(Cl)c(N2CCOCC2)c1[N+](=O)[O-] (stereo not given),50.1 µM (active)
4,CCCCNC(=O)CSc1nccn1Cc1ccccc1,inactive
5,Cc1cc(C)nc(NS(=O)(=O)c2ccc(NC(=O)c3cc(=O)c4ccc(C)c(C)c4o3)cc2)n1,inactive
6,Cc1ccc(S(=O)(=O)N/N=C\c2cc3c(cc2[N+](=O)[O-])OCO3)cc1,inactive
7,OCCN(Cc1ccccc1)Cc1ccc(Cl)cc1,10 µM (active)
8,O=C(CN1CCCCCC1)Nc1ccc(Br)cc1Br,inactive
9,Fc1ccc(CN2CCc3nc(Nc4ccccc4)ncc3C2)cc1F,inactive
10,COc1ccc(/C=C/C(=O)NC(=S)N2CCCC(C(N)=O)C2)cc1 (stereo not given),inactive
11,CCCn1c2ccccc2c2cnn(CC(=O)N3CCCC(C(=O)OCC)C3)c(=O)c21 (stereo not given),79.4 µM (active)
12,O=C(N/N=C/c1cccc(Br)c1)c1ccc(N2CCCC2=O)cc1,56.2 µM (active)
13,COc1ccc(OC)c(NC(=O)CSc2nc3ccccc3nc2N2CCCCC2)c1,inactive
14,CCOc1ccccc1OCCCNCc1ccccc1,5.01 µM (active)
15,COc1ccc(-n2c(C)cc(C(=O)CSc3nnc(-c4cccs4)o3)c2C)cc1,56.2 µM (active)
16,CN1C2CCC1CC(NC(=O)c1ccc([N+](=O)[O-])cc1)C2 (stereo not given),inactive
17,CC(CN1CCC(n2nccc2NC(=O)C2CCCC2)CC1)c1ccccc1 (stereo not given),inactive
18,CCOc1cc(C2C(C(=O)OC(C)C)=C(C)NC3=C2C(=O)CCC3)cc([N+](=O)[O-])c1O (stereo not given),inactive
19,COc1ccc(-n2c(=O)[nH]c3cc(C(=O)NCCc4ccc(OC)c(OC)c4)ccc3c2=O)c(OC)c1,inactive
20,COC(=O)c1ccccc1NC(=O)Cn1c(=O)n(-c2cccc(C(F)(F)F)c2)c(=O)c2c(C)c(C)sc21,inactive
21,Cc1ccc(NC(=O)NC(=O)N(C2CCCCC2)S(=O)(=O)c2ccccc2)cc1,70.8 µM (active)
22,CCOc1ccc(C(=O)c2cn(Cc3ccc(F)cc3)c3ccc(F)cc3c2=O)cc1,inactive
23,COc1ccc(-n2nc(C(=O)NCCc3ccc(Cl)cc3)c3c4ccccc4n(C)c3c2=O)cc1Cl,inactive
24,CN(CCOc1ccc(CC2SC(=O)NC2=O)cc1)c1ccccn1 (stereo not given),inactive
25,Cc1ccc(C)c(N2CCN(CCCNC(=O)Nc3ccc(Cl)cc3)CC2)c1,inactive
26,CCN1CCc2nc3sc(C(=O)Nc4ccccc4OC(F)(F)F)c(N)c3cc2C1,inactive
27,CCOC(=O)c1cc2c(=O)n3ccccc3nc2n(CC2CCCO2)c1=NC(=O)c1ccccc1Br (stereo not given),inactive

row,SMILES,Potency
1,Cc1cc(C)cc(NC(=O)CSc2nc(=O)n(CCN3CCOCC3)c3c2CCC3)c1,inactive
2,CCCN(CCC)c1nc2c(C)cccn2c(=O)c1/C=C1/SC(=S)N(Cc2ccco2)C1=O,35.5 µM (active)
3,CCOc1ccc2nc(N3CCC(C(=O)Nc4cc(C)ccc4C)CC3)sc2c1,inactive
4,Cn1c(SCC(=O)C(C)(C)C)nnc1-c1ccccn1,inactive
5,CCNC(=S)N1CCN(c2ncccn2)CC1,inactive
6,c1ccc2c(C[n+]3csc4ccccc43)cccc2c1,17.8 µM (active)
7,S=c1[nH]nc(-c2cc(-c3ccsc3)n[nH]2)n1-c1ccccc1,44.7 µM (active)
8,CC1=NNC(=O)C1CCC(=O)N/N=C(\C)c1ccc(Cl)cc1 (stereo not given),inactive
9,CC1CCCCN1S(=O)(=O)c1ccc(F)c(C(=O)Nc2ccccc2C(F)(F)F)c1 (stereo not given),inactive
10,CCN(c1ccc(NC(=O)COC(=O)CCc2nc3ccccc3n2-c2ccccc2)cc1)C(C)C,11.2 µM (active)
11,CCOc1ccc2oc(=O)cc(CN3CCN(C(=O)c4ccc(F)cc4)CC3)c2c1,inactive
12,CC(Sc1nnnn1C1CCCCC1)C(=O)O (stereo not given),11.2 µM (active)
13,N#Cc1nc(/C=C/c2ccc(F)cc2)oc1NC1CCCCC1,inactive
14,CCOC(=O)c1c(NC(=O)CSc2nnc(CN3CCOCC3)n2C)sc2c1CCCC2,inactive
15,OCCNCCOc1ccc(Cl)c(Cl)c1,inactive
16,COc1ccc(-c2csc(-c3c(N)c(C(=O)c4ccc(OC)c(OC)c4)n4ccccc34)n2)cc1,inactive
17,CNCC(O)CN1CCN(c2ccccc2OC)CC1 (stereo not given),inactive
18,O=[N+]([O-])c1ccc(N/N=C2/CCCCC2c2ccccn2)c([N+](=O)[O-])c1 (stereo not given),31.6 µM (active)
19,Cc1ccc(N2CCN(C(=O)c3cccs3)CC2)c(C)c1,inactive
20,CCCCSc1ncnc2c1sc1nc(N3CCOCC3)c3c(c12)CCCC3,inactive
21,Nc1ccn(C2CC(O)C(CO)O2)c(=O)n1 (stereo not given),inactive
22,COc1ccccc1CNS(=O)(=O)c1cc(Br)cc2c1N(C(C)=O)C(C)C2 (stereo not given),inactive
23,Cc1ccccc1CN1CCC(CNC(=O)c2c(C)oc3ncnc(N4CCCCC4)c23)CC1,inactive
24,CCn1c(SCC(=O)c2ccc3ccccc3c2)nnc1-c1cccs1,79.4 µM (active)
